Screening data as filed in PubChem.
Hits are enriched below; roughly 2.3% of the tested compounds scored in any of these assays.
CHRM1 PAM: human M1 muscarinic receptor positive allosteric modulators, primary screen, CHO-K1 cells, Fluo-8 calcium fluorescence, 1536-well; Muscarinic acetylcholine receptor M1 (Homo sapiens), P11229; 360,000 tested, 0.088% active; CHO-K1 hM1, ACh EC20; 0% = ACh EC20, 100% = maximal ACh; activation, % at 3 µM; AID 588819, 2011; in the data active = activation above about 19%, passing the limit was not always enough
Target sequence (P11229 whole entry, looked up): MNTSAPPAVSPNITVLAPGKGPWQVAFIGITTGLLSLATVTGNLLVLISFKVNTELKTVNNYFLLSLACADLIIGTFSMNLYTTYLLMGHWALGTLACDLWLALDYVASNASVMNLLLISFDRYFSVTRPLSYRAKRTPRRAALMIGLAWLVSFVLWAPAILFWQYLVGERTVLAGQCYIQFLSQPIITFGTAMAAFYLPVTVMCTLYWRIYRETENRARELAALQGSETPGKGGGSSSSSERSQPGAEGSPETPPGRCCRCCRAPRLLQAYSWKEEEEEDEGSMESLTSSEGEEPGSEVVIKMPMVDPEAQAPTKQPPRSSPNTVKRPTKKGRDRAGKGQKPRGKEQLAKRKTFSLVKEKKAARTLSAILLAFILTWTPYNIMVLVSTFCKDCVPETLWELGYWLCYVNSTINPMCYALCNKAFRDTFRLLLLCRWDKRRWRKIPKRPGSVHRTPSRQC
CHO-K1 Ca PAM: nonselective calcium activators in parental CHO-K1 cells, primary screen, counter-screen for M1 PAM project, cell-based, Fluo-8 calcium fluorescence, full deck, 1536-well; ATP EC20; 0% at ATP EC20, 100% at ATP max; activation, % at 3 µM; 360,000 tested, 0.02% active; AID 602247, 2012;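 active = activation above the run cutoff, the mean activation of all test compounds plus 3 SD, cut at about 40% in these data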;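 note: peak over basal fluorescence ratio in a 140 s read after ATP addition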
CHO-K1 Ca antag: counter-screen for M1 antagonists: effect in parental CHO-K1 cells; AID 602250; 360,000 tested, 0.6% active; inhibition, % at 3 µM; ATP-induced calcium, Fluo-8 fluorescence;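 active = inhibition above a per-plate cutoff, the plate's mean sample inhibition plus 3 SD, cut at about 24% in these data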
M1 antag: human M1 muscarinic receptor antagonists, primary screen, CHO-K1 cells, Fluo-8 calcium fluorescence, 1536-well. CHO-K1 hM1, ACh EC80 antagonist. inhibition, % at 3 µM. 360,000 tested, 1.3% active;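 active = percent inhibition above its own plate's cutoff, namely the mean of that plate's compound wells plus 3 SD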;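 note: peak over basal fluorescence ratio during 140 s after agonist addition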
CHRM1 agonist: human M1 muscarinic receptor agonists, primary screen, Fluo-8 calcium fluorescence, CHO-K1 cells, HTS | CHO-K1 hM1, agonist mode; 0% DMSO, 100% acetylcholine EC100 | activation, % at 3 µM | 360,000 tested, 0.33% active | Muscarinic acetylcholine receptor M1 (Homo sapiens), P11229;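 active = activation above the run's mean compound activation plus 3 SD, cut at about 16% in these data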;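 note: peak over basal fluorescence ratio within a 140 s kinetic read after compound addition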
CHO-K1 Ca ag: counter-screen for M1 agonists: effect in parental CHO-K1 cells; Fluo-8 calcium fluorescence; scaled to maximal ATP response, vehicle zero; activation, % at 3 µM; 360,000 tested, 0.48% active; in the data active = activation above about 15%;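 note: untransfected CHO-K1 host cells lacking M1 receptor as counterscreen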
Numbers stand for hits.

For Cc1c(C(=O)OCCN2CCCCC2)oc2ccccc12 the results were CHRM1 PAM inactive, CHO-K1 Ca PAM inactive, CHO-K1 Ca antag inactive, M1 antag 91.8, CHRM1 agonist inactive and CHO-K1 Ca ag inactive.
`Cc1nn(C(=O)c2cccc([N+](=O)[O-])c2)c(C)c1Cl` gave CHRM1 PAM inactive, CHO-K1 Ca PAM inactive, CHO-K1 Ca antag inactive, M1 antag inactive, CHRM1 agonist inactive and CHO-K1 Ca ag inactive.
`O=C(Nc1cccc(C(=O)O)c1)/C(=C\c1cccc([N+](=O)[O-])c1)NC(=O)c1ccc(Br)cc1` gave CHRM1 PAM inactive, CHO-K1 Ca PAM inactive, CHO-K1 Ca antag inactive, M1 antag 61, CHRM1 agonist inactive and CHO-K1 Ca ag inactive.
Screening Cc1ccccc1-c1cc(C(=O)Nc2sc(C(=O)OC(C)C)c(C)c2C#N)c2ccccc2n1 returned CHRM1 PAM inactive, CHO-K1 Ca PAM inactive, CHO-K1 Ca antag 35, M1 antag 31, CHRM1 agonist inactive and CHO-K1 Ca ag inactive.
`Cc1ccc(C(=O)Sc2cccccc2=O)cc1` gave CHRM1 PAM inactive, CHO-K1 Ca PAM inactive, CHO-K1 Ca antag 35, M1 antag 33, CHRM1 agonist inactive and CHO-K1 Ca ag inactive.
O=C(Nc1ccn(CCCNCc2ccccn2)c(=O)n1)OCc1ccccc1 was read as CHRM1 PAM inactive, CHO-K1 Ca PAM inactive, CHO-K1 Ca antag inactive, M1 antag inactive, CHRM1 agonist inactive and CHO-K1 Ca ag inactive.
Cc1ccc(S(=O)(=O)CCC(=O)OCC(=O)c2cc(C)n(C)c2C)cc1 was read as CHRM1 PAM inactive, CHO-K1 Ca PAM inactive, CHO-K1 Ca antag inactive, M1 antag inactive, CHRM1 agonist inactive and CHO-K1 Ca ag inactive.
For CC1(c2ccccc2)NC(=O)N(CC(=O)Nc2ccccc2N2CCCC2)C1=O (stereo not drawn) the results were CHRM1 PAM inactive, CHO-K1 Ca PAM inactive, CHO-K1 Ca antag inactive, M1 antag inactive, CHRM1 agonist 16 and CHO-K1 Ca ag inactive.
For COc1cccc(CN(C)C(=O)c2ccc(OCC(=O)Nc3cccc(C(F)(F)F)c3)c(OC)c2)c1 the results were CHRM1 PAM inactive, CHO-K1 Ca PAM inactive, CHO-K1 Ca antag inactive, M1 antag 40, CHRM1 agonist inactive and CHO-K1 Ca ag inactive.
Cc1noc(-c2ccccc2)c1NC(=O)Nc1ccc2nc([C@H]3C[C@H](O)[C@@H](CO)O3)[nH]c2c1 was read as CHRM1 PAM inactive, CHO-K1 Ca PAM inactive, CHO-K1 Ca antag inactive, M1 antag inactive, CHRM1 agonist inactive and CHO-K1 Ca ag inactive.
`Cn1nc(C(C)(C)C)cc1C(=O)NCc1ccc2c(c1)OCO2` gave CHRM1 PAM inactive, CHO-K1 Ca PAM inactive, CHO-K1 Ca antag 39, M1 antag inactive, CHRM1 agonist inactive and CHO-K1 Ca ag inactive.
For CC(C)CC(=O)Nc1nnc(S(=O)(=O)N2CCc3ccccc32)s1 the results were CHRM1 PAM inactive, CHO-K1 Ca PAM inactive, CHO-K1 Ca antag 29, M1 antag inactive, CHRM1 agonist inactive and CHO-K1 Ca ag inactive.
Screening Cc1ccc(Cn2ccc(O)c(Cc3ccccc3)c2=O)cc1 returned CHRM1 PAM inactive, CHO-K1 Ca PAM inactive, CHO-K1 Ca antag inactive, M1 antag inactive, CHRM1 agonist inactive and CHO-K1 Ca ag inactive.
`CCOC(=O)c1sc(=S)n(-c2ccc(Cl)cc2)c1C` gave CHRM1 PAM inactive, CHO-K1 Ca PAM inactive, CHO-K1 Ca antag inactive, M1 antag inactive, CHRM1 agonist inactive and CHO-K1 Ca ag inactive.
`COc1ccccc1CNc1ncc(-c2ccccc2)n1C` gave CHRM1 PAM inactive, CHO-K1 Ca PAM inactive, CHO-K1 Ca antag inactive, M1 antag inactive, CHRM1 agonist inactive and CHO-K1 Ca ag inactive.
For CC(O)(c1ccc(F)c(F)c1)c1nc(-c2ccncc2)cs1 (stereo not drawn) the results were CHRM1 PAM inactive, CHO-K1 Ca PAM inactive, CHO-K1 Ca antag inactive, M1 antag inactive, CHRM1 agonist inactive and CHO-K1 Ca ag inactive.
`Cc1ccc(C(CNS(=O)(=O)c2ccccc2)N2CCN(C)CC2)cc1` (stereo not drawn) gave CHRM1 PAM 25.0, CHO-K1 Ca PAM inactive, CHO-K1 Ca antag inactive, M1 antag inactive, CHRM1 agonist inactive and CHO-K1 Ca ag inactive.
CCN(C(=O)COC(=O)CSc1ccccc1)c1c(N)n(Cc2ccccc2)c(=O)[nH]c1=O was read as CHRM1 PAM inactive, CHO-K1 Ca PAM inactive, CHO-K1 Ca antag inactive, M1 antag inactive, CHRM1 agonist inactive and CHO-K1 Ca ag inactive.
`CC(=O)Nc1cccc(NC(=O)CSc2ncc(-c3ccc(Cl)cc3)n2Cc2ccco2)c1` gave CHRM1 PAM inactive, CHO-K1 Ca PAM inactive, CHO-K1 Ca antag inactive, M1 antag 26.3, CHRM1 agonist inactive and CHO-K1 Ca ag inactive.
CNC(=S)N1CCN(c2ccc(Cl)c(Cl)c2)CC1 was read as CHRM1 PAM inactive, CHO-K1 Ca PAM inactive, CHO-K1 Ca antag inactive, M1 antag inactive, CHRM1 agonist inactive and CHO-K1 Ca ag 16.9.
For CCc1ccc(O)c(N=Cc2cccc(C)c2O)c1 the results were CHRM1 PAM inactive, CHO-K1 Ca PAM inactive, CHO-K1 Ca antag inactive, M1 antag inactive, CHRM1 agonist inactive and CHO-K1 Ca ag inactive.
For CN(C)C(CNC(=S)Nc1ccccc1Cl)c1cccnc1 (stereo not drawn) the results were CHRM1 PAM inactive, CHO-K1 Ca PAM inactive, CHO-K1 Ca antag inactive, M1 antag inactive, CHRM1 agonist inactive and CHO-K1 Ca ag inactive.
Screening O=C(N=C1SC2CS(=O)(=O)CC2N1c1ccc(Cl)c(Cl)c1)C1CCCO1 (stereo not drawn) returned CHRM1 PAM inactive, CHO-K1 Ca PAM inactive, CHO-K1 Ca antag inactive, M1 antag inactive, CHRM1 agonist inactive and CHO-K1 Ca ag inactive.
For Cc1cc(C)nc(/N=C(\N)N(Cc2ccccc2)Cc2ccccc2)n1 the results were CHRM1 PAM inactive, CHO-K1 Ca PAM inactive, CHO-K1 Ca antag inactive, M1 antag 100, CHRM1 agonist inactive and CHO-K1 Ca ag inactive.
`CC1(C(=O)NS(=O)(=O)c2cccc(Cl)c2)CCN1C(=O)Cc1cc(F)ccc1F` (stereo not drawn) gave CHRM1 PAM inactive, CHO-K1 Ca PAM inactive, CHO-K1 Ca antag inactive, M1 antag inactive, CHRM1 agonist inactive and CHO-K1 Ca ag inactive.
Screening CCN(CC)c1ccc(C(=C2C=CC(=[N+](CC)CC)C=C2)c2ccc(N(CC)CC)cc2)cc1 returned CHRM1 PAM inactive, CHO-K1 Ca PAM inactive, CHO-K1 Ca antag inactive, M1 antag 46, CHRM1 agonist inactive and CHO-K1 Ca ag inactive.
COc1ccc(S(=O)(=O)N(CC(=O)NCc2ccncc2)c2cc(C)cc(C)c2)cc1OC was read as CHRM1 PAM inactive, CHO-K1 Ca PAM inactive, CHO-K1 Ca antag inactive, M1 antag inactive, CHRM1 agonist inactive and CHO-K1 Ca ag inactive.
`N#C/C(=C\c1ccc(N2CCOCC2)o1)C(=O)Nc1ccc(O)cc1` gave CHRM1 PAM inactive, CHO-K1 Ca PAM inactive, CHO-K1 Ca antag inactive, M1 antag inactive, CHRM1 agonist inactive and CHO-K1 Ca ag 16.4.
